Bioassay records (PubChem BioAssay)
Eya2 phos inh: Eya2 (human) phosphatase inhibition | O00167 | recombinant Eya2, OMFP fluorescence dephosphorylation (OMFP is methylfluorescein phosphate) | Potency, µM (top dose mostly 76.9 µM), inactives show at the top dose activity, negative = inhibition, actives largely listed as inhibitors | actives 0.006% (n = 330,000) | AID 488837; also: % is scaled to controls: 0 for no effect and ±100 for the full control effect
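Eya2 (0.2 uM) preincubated 10 min at ambient with compound, then OMFP substrate added at 50 uM; 10 min reaction in 50 mM HEPES pH 7.5, 50 mM NaCl, 5 uM MgCl2, 0.05% BSA, 1 mM DTT. Fluorescence read at Ex 485/Em 525 nm.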
USP2a block: USP2a (human) protease inhibition; USP2 core, Ub-CHOP2 coupled fluorogenic reporter, 485/531; Potency, µM (series often up to 38.3 µM), for inactives: at the highest dose activity change, negative = inhibition, usual class: inhibitors; actives 0.01% (n = 330,000); AID 463254;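 also: plate controls were DMSO wells for no effect and full inhibition by NEM control for full effect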
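Cell-free coupled assay: 10nM USP2 core preincubated 30min RT with compound in Tris-HCl pH 8.0/CaCl2/CHAPS buffer, then 25nM Ub-CHOP2 and 25nM reporter substrate; fluorescence (Ex 485/Em 531) read after 60min RT, normalized to NEM inhibition, concentration-response curves fitted.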
p53 reactivator: re-activators of mutant p53. H1299 p53-A138V BP100-luciferase reporter, luminescence, 24 h. Potency, µM (series often up to 92.2 µM), for the others: at the highest dose activity change, positive = activation, usual class: activators. actives 0.063% (n = 320,000). AID 504706; also: % of control where 0% means no effect; nearly all actives have a fitted effect of over 45% in size
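p53-null H1299 cells stably carrying temperature-sensitive p53-A138V and a BP100-luciferase reporter were pinned with compounds (4-point, 1:5 series) and held 24 hrs at 37 deg C. Luminescence was read 10 min after detection reagent.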
B2AR arrestin: beta2AR (human) beta-arrestin recruitment activity. P07550. beta-arrestin recruitment to beta2AR, cell-based reporter. Potency, µM (top dose mostly 46.1 µM), inactives show at the highest dose activation, usual class: activators. actives 0.02% (n = 330,000);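 also: 0% = DMSO controls and full agonism = EC100 isoproterenol or metaproterenol; nearly all actives have a fitted effect of over 65% in size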
BCR signal inh: inhibitors of chronic active B-cell receptor signaling; ABC-DLBCL IkBa-CBG/CBR reporter, luminescence ratio, 4 h; Potency, µM (titrated, usually from 46.1 µM), without a hit: top-dose activity change, negative = inhibition, usual class: inhibitors; actives 0.05% (n = 340,000); AID 493014; active = well fitted inhibition curve with a large enough effect in the signal ratio, with a control signal flat, not every such curve was filed as active; inconclusive = small, poorly fitted or top-dose-only effect, or effect the other way, or a change in a side signal; the % refers to the signal ratio;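 also: plate controls were basal doxycycline-induced cells for no effect and cells given 10 µM MG132 for full effect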
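Concentration-response series (up to 46 uM) were applied to TMD8 dual-reporter cells for 4 h at 37C with doxycycline. Green/red ratio, after filter-overlap correction, defined %Activity; red signal alone was normalised to basal cells and zero luminescence.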
Active calls of the source: *; ? = inconclusive; . = no result shown; [ ] = another dose, or the depositor's remark. Hits are enriched below; roughly 0.15% of the tested compounds scored in any of these assays. Unless noted, calls follow the shape of the dose curve; as a rule, active = well fitted curve in the direction sought with a large enough effect; inconclusive = small, poorly fitted or top-dose-only effect, or another doubt; inactive = no such curve, though single readings can be large; an effect the other way counts as inactive or inconclusive. Potency is read from the fitted curve at half-maximal effect.

SMILES	Eya2 phos inh	USP2a block	p53 reactivator	B2AR arrestin	BCR signal inh
O=C1/C(=C/c2ccc(O)cc2)COc2ccccc21	-4%	1%	40µM*	0%	?
O=C(NCc1ccccc1)c1c[nH]c2cc3c(cc2c1=O)OCCO3	-11%	2%	11µM*	-1%	?
COC1OC(COC(=O)c2ccccc2)C(OC(=O)c2ccccc2)C1OC(=O)c1ccccc1 (centres undefined)	-6%	-11%	2%	0%	0%
CCOc1ccc2[nH]cc(C(=O)NCc3ccccc3)c(=O)c2c1	3%	0%	?	-1%	?
Cc1ccc(N2CC(NC(=O)C3CCCCC3)CC2=O)cc1 (centres undefined)	.	.	.	.	-9%
CS(=O)(=O)c1ccc(S(=O)CC(=O)Oc2ccc(Cl)cc2)c([N+](=O)[O-])c1 (centres undefined)	2%	-6%	-17%	-1%	18µM*
CC1=C/C(=N\NC(=S)NCc2ccccc2)CC1	-9%	9%	-1%	7.1µM*	?
O=C1/C(=C/c2ccccn2)COc2ccccc21	-27%	1%	4%	0%	3%
COc1ccc(-c2csc(Nc3ncccc3C)n2)cc1OC	-6%	0%	?	1%	?
O=C(CC1CC2CCC1C2)Nc1nc(-c2ccccn2)cs1 (centres undefined)	-2%	0%	?	?	?
Cc1oc(-c2ccccc2Cl)nc1CS(=O)CC(=O)N1CCN(c2cccc(C(F)(F)F)c2)CC1 (centres undefined)	.	.	.	.	-1%
c1ccc(CSc2snnc2-c2ccccc2)cc1	9%	1%	?	0%	?
CN1CC(=O)N(CC(=O)Nc2ccc(OC(F)(F)F)cc2)c2ccccc2C1=O	.	.	.	.	6%
OCC1O[C@H]([S-])[C@H](O)[C@@H](O)[C@@H]1O.[Au+] (some centres undefined)	-3%	.	.	.	.
O=C(Nc1nc(-c2ccccn2)cs1)C1CC1	3%	1%	22µM*	10%	-3%
N#Cc1ccc(C(=O)NC(=S)N2CCOCC2)cc1	-9%	5%	0%	0%	0%
O=C1C2=C(C(=O)c3ccccc31)C1O[C@](c3ccsc3)(Cc3ccccc31)O2	7%[15.4 µM]	0%[7.66 µM]	.	0%[9.22 µM]	19%[9.22 µM]
C/C(=N\NC(=S)NCc1ccccc1)c1ccccc1	-2%	3%	?	3%	?
COc1ccc(N=C(N)SCc2ccccn2)cc1	2%	2%	35µM*	0%	?
O=C(O)C1=CC(=C(c2ccc(O)c(C(=O)O)c2)c2ccc(O)c(C(=O)O)c2)C=CC1=O	?	1.1µM*	-5%	0%	?
O=C(O)C[C@@H]1C(=O)O[C@@H]2C(COC(=O)c3cc(O)c(O)c(O)c3)O[C@@H](OC(=O)c3cc(O)c(O)c(O)c3)[C@@H](OC(=O)c3cc(O)c(O)c4c3[C@H]1[C@H](O)C(=O)O4)[C@H]2OC(=O)c1cc(O)c(O)c(O)c1 (some centres undefined)	1%	0.89µM*	2%	0%	?
O=C(NC(=S)N1CCOCC1)c1ccc([N+](=O)[O-])cc1	3%	-2%	10%	0%	23µM*
Cc1ccccc1C1=CCN(c2ncc(NC(=O)c3ccc(Cl)cc3)cc2C(=O)O)CC1	.	.	.	.	16%
COc1ccc(Nc2nc(-c3c(C)nc4ncccn34)cs2)cc1	-8%	-1%	-2%	0%	3.5µM*
CC(C)(C)c1ccc(Cn2cnc(-c3ccc([N+](=O)[O-])cc3)c2)cc1	-16%	-1%	28µM*	0%	0%
CCc1ccccc1NC(=S)N=Nc1c(O)n(C)c2ccc(S(=O)(=O)N3CCOCC3)cc12	9%	-5%	-9%	?	18µM*
CCOc1cc(C(=S)N2CCOCC2)ccc1OS(=O)(=O)c1ccccc1[N+](=O)[O-]	4%	-9%	10%	1.2µM*	-5%
CC1=C/C(=C(\c2ccc(O)c(C)c2)c2ccccc2S(=O)(=O)O)C=CC1=O	6%	2%	-4%	0%	0%
